Results published in PubChem BioAssay AID1159580 (chemical genetic matrix, 2015).
Values joined by “and” are separate entries in the source; they are usually repeats but may differ in a detail not shown here. Equal entries are not always repeated. Among all 5,500 compounds or so, about 2,000 (36%) were called active. About 18% were inconclusive and are not listed. Cut-off read from the data, not from the text of the source: active = normalized growth mostly below about 0.91 (no sharp cut-off); inconclusive = no clear call, values can overlap the other calls; inactive = mostly above about 0.92. Some of the results follow.

Assay: chemical genetic growth profiling, strain panel (AID 1159580);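 note: tested at 20 µM; growth read once vehicle control cultures reached saturation at 30 °C; 1 = growth at the plate median or of vehicle wells; lower values mean less growth of the strain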
Conditions: S. cerevisiae deletion strains, growth OD

Measured: normalized growth

NC(=O)NC1NC(=O)NC1=O (configuration not stated)
inactive: locus YAL013W, strain DEP1, active compounds read low 0.994 | locus YAL021C, strain ccr4, active compounds read low 0.995 | locus YAL026C, strain drs2, active compounds read low 1 | locus YAL030W, strain snc1, active compounds read low 0.999 | locus YBL061C, strain skt5, active compounds read low 1 | locus YBR009C, strain hhf1, active compounds read low 0.999 | locus YBR021W, strain FUR4, active compounds read low 0.996 | locus YBR023C, strain chs3, active compounds read low 1 | locus YBR171W, strain sec66, active compounds read low 1.01 | locus YBR229C, strain ROT2, active compounds read low 0.987 | locus YBR231C, strain swc5, active compounds read low 0.996 | locus YBR279W, strain paf1, active compounds read low 1.01 | locus YCL011C, strain gbp2, active compounds read low 1.01 | locus YCL016C, strain dcc1, active compounds read low 1 | locus YCL029C, strain bik1, active compounds read low 0.976 | locus YCL061C, strain MRC1, active compounds read low 0.995 | locus YCL069W, strain vba3, active compounds read low 1.01 | locus YCR088W, strain abp1, active compounds read low 0.995 | locus YDL005C, strain med2, active compounds read low 1 | locus YDL035C, strain GPR1, active compounds read low 1.01 | locus YDL040C, strain nat1, active compounds read low 0.999 | locus YDL074C, strain BRE1, active compounds read low 1.01 | locus YDL101C, strain DUN1, active compounds read low 0.981 | locus YDL134C, strain PPH21, active compounds read low 0.982 | locus YDL185W, strain tfp1, active compounds read low 0.982 | locus YDL192W, strain arf1, active compounds read low 0.988 | locus YDR001C, strain nth1, active compounds read low 1.01 | locus YDR069C, strain doa4, active compounds read low 1 | locus YDR101C, strain arx1, active compounds read low 0.98 | locus YDR137W, strain rgp1, active compounds read low 0.991 | locus YDR150W, strain NUM1, active compounds read low 0.998 | locus YDR159W, strain sac3, active compounds read low 0.995 | locus YDR162C, strain NBP2, active compounds read low 0.992 | locus YDR195W, strain ref2 0.998 | locus YDR297W, strain sur2, active compounds read low 1.01 | locus YDR318W, strain mcm21, active compounds read low 0.986 | locus YDR334W, strain swr1, active compounds read low 1 | locus YDR335W, strain msn5, active compounds read low 1.01 | locus YDR388W, active compounds read low 0.979 | locus YDR392W, strain spt3, active compounds read low 0.958 | locus YDR502C, strain sam2, active compounds read low 1.02 | locus YEL003W, strain gim4, active compounds read low 1.01 | locus YEL037C, strain rad23, active compounds read low 1.01 | locus YEL061C, strain CIN8 (second series), active compounds read low 1.01 | locus YEL061C, strain CIN8, active compounds read low 1 | locus YER015W, strain faa2, active compounds read low 1 | locus YER016W, strain bim1, active compounds read low 1.01 | locus YER110C, active compounds read low 0.979 | locus YER111C, strain swi4, active compounds read low 1.01 | locus YER155C, strain BEM2 (second series), active compounds read low 1.01 | locus YER155C, strain BEM2, active compounds read low 0.997 | locus YER167W, strain BCK2, active compounds read low 1 | locus YFR010W, strain ubp6, active compounds read low 1.01 | locus YGL078C, strain dbp3, active compounds read low 0.989 | locus YGL086W, strain mad1, active compounds read low 0.999 | locus YGL167C, strain pmr1, active compounds read low 1 | locus YGL173C, strain kem1, active compounds read low 1 | locus YGL227W, strain vid30, active compounds read low 1 | locus YGL240W, strain doc1, active compounds read low 0.996 | locus YGL248W, strain PDE1, active compounds read low 0.986 | locus YGL253W, strain hxk2, active compounds read low 1 | locus YGR078C, strain PAC10, active compounds read low 0.987 | locus YGR135W, strain pre9, active compounds read low 0.998 | locus YGR229C, strain SMI1, active compounds read low 1.01 | locus YGR252W, strain gcn5, active compounds read low 1.13 | locus YHR013C, strain ard1, active compounds read low 1.01 | locus YHR027C, strain rpn1, active compounds read low 1 | locus YHR030C, strain SLT2, active compounds read low 0.994 and 1.03 | locus YHR079C, strain IRE1 (second series), active compounds read low 0.972 | locus YHR079C, strain IRE1, active compounds read low 1.02 | locus YHR094C, strain hxt1, active compounds read low 0.983 | locus YHR129C, strain ARP1, active compounds read low 0.983 | locus YHR142W, strain chs7, active compounds read low 1.01 | locus YHR200W, strain rpn10, active compounds read low 0.988 | locus YIL066C, strain RNR3, active compounds read low 0.994 | locus YIL073C, strain SPO22, active compounds read low 0.998 | locus YIL125W, strain kgd1, active compounds read low 0.999 | locus YIR030C, strain dcg1, active compounds read low 0.984 | locus YJL092W, strain hpr5, active compounds read low 1 | locus YJL095W, strain BCK1 (second series), active compounds read low 1 | locus YJL095W, strain BCK1, active compounds read low 0.98 and 1.03 | locus YJL115W, strain asf1, active compounds read low 0.997 | locus YJL129C, strain trk1, active compounds read low 0.997 | locus YJL134W, strain LCB3, active compounds read low 0.991 | locus YJL154C, strain vps35, active compounds read low 1.01 | locus YJL164C, strain tpk1, active compounds read low 1 | locus YJL166W, strain qcr8, active compounds read low 0.993 | locus YJL168C, strain set2, active compounds read low 0.98 | locus YJL187C, strain SWE1 (second series), active compounds read low 0.979 | locus YJL187C, strain SWE1, active compounds read low 1 | locus YJR043C, strain POL32, active compounds read low 0.979 | locus YJR066W, strain TOR1, active compounds read low 0.984
